# In publication PMC7862700, “An all-to-all approach to the identification of sequence-specific readers for epigenetic DNA modifications on cytosine”:
# What was measured:
# Experiment in all cases: DAPPL (digital affinity profiling via proximity ligation, sequencing); 10 mM Tris-HCl pH 7.5, 50 mM NaCl, 1 mM DTT, 4% glycerol, room temperature, 30 min; GST-TFs on glutathione beads, 16-mer random dsDNA library, 0.1% formaldehyde crosslink after washing; high values mean tight binding
# FLI1 = target: T1, FLI1 (Homo sapiens, UniProt Q01543 1-452); conditions: protein: recombinant; tags: N-terminal GST; dsDNA, one strand shown
# T1 sequence: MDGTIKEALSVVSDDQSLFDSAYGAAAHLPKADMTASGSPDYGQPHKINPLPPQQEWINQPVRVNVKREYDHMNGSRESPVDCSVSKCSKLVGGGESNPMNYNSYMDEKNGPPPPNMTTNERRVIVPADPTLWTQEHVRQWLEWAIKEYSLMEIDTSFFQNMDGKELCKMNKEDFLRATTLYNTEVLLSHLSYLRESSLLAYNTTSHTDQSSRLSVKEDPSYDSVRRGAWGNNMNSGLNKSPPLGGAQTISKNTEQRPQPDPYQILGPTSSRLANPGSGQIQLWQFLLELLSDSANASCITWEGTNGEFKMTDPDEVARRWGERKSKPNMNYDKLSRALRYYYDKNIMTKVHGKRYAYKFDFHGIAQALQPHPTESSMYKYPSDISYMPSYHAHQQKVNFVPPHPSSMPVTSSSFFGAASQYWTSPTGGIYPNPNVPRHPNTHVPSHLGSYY
# Method in brief: (§1)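 Human transcription factors were made in yeast as GST fusions, captured on glutathione beads and barcoded with DNA. With a tag-only sample included, the pool was incubated with 200 nmole of a random double-stranded 16-mer DNA library in Tris/NaCl/DTT/glycerol buffer at room temperature for 30 min, then crosslinked with 0.1% formaldehyde after washing, ligated by proximity, amplified and sequenced. For binding signal, each hexamer's read frequency for a factor is divided by its frequency for the tag-only sample.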
# ELK1 = target: T2, ELK1 (Homo sapiens, UniProt P19419 1-428); conditions: protein: recombinant; tags: N-terminal GST; dsDNA, one strand shown
# T2 sequence: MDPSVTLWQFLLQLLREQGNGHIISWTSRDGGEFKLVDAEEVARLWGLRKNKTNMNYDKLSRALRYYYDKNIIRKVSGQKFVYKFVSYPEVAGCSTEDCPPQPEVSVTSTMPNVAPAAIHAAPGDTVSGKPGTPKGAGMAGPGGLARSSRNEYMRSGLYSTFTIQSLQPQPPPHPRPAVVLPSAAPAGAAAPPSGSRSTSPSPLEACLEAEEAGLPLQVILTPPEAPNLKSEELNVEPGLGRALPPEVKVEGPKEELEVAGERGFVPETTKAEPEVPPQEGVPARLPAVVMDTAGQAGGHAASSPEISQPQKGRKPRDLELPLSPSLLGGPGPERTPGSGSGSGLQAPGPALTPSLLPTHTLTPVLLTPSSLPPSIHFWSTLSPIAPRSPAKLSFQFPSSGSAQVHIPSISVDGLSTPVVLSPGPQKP
# Method in brief: as §1
# GABPA = target: T3, GABPA (Homo sapiens, UniProt Q06546 1-454); conditions: protein: recombinant; tags: N-terminal GST; dsDNA, one strand shown
# T3 sequence: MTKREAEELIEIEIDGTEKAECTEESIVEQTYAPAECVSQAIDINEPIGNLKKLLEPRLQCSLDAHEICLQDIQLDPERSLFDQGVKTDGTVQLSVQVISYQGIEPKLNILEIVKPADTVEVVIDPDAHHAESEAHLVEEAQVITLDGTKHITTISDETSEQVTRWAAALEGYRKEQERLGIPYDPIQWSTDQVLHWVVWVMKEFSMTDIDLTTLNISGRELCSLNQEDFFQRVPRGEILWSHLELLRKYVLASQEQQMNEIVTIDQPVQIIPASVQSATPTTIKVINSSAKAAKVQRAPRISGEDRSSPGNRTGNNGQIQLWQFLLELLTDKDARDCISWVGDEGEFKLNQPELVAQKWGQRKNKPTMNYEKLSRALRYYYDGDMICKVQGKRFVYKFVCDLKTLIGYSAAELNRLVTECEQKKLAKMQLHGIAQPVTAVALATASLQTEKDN
# Method in brief: as §1
# ERG = target: T4, ERG (Homo sapiens, UniProt P11308 1-479); conditions: protein: recombinant; tags: N-terminal GST; dsDNA, one strand shown
# T4 sequence: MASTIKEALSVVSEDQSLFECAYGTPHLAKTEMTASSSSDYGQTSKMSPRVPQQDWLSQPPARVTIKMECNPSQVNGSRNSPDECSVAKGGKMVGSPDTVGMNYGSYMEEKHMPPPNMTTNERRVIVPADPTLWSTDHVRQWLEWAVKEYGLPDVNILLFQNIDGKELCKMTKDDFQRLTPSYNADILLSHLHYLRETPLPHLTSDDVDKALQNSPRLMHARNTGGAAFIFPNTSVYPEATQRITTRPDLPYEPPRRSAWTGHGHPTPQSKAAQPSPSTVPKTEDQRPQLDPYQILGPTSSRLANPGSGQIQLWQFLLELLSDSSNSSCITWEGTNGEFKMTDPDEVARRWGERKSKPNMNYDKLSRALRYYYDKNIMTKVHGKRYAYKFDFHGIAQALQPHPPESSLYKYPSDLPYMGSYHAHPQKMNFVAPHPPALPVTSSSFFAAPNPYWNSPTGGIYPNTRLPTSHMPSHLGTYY
# Method in brief: as §1
# ELF1 = ELF1 (Homo sapiens, UniProt P32519 1-619); conditions: protein: recombinant; tags: N-terminal GST; dsDNA, one strand shown
# Chain of ELF1 (P32519 whole entry): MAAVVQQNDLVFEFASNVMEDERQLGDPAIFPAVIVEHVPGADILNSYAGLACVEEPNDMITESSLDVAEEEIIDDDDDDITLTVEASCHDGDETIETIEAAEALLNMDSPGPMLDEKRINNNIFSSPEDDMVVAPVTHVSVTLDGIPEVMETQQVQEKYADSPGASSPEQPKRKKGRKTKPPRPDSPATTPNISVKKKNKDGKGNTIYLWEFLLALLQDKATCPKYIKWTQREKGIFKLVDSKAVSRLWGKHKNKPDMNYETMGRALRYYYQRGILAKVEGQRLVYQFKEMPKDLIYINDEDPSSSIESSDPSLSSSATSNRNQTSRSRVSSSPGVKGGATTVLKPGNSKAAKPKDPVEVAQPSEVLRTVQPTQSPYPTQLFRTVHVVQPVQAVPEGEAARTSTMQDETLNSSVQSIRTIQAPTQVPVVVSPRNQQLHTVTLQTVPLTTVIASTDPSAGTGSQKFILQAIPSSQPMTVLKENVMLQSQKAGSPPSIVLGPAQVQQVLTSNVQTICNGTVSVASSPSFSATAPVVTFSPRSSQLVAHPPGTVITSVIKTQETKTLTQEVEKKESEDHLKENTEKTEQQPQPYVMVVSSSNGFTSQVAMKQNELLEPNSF
# Method in brief: as §1
# EHF = target: T5, EHF (Homo sapiens, UniProt Q9NZC4 1-300); conditions: protein: recombinant; tags: N-terminal GST; dsDNA, one strand shown
# T5 sequence: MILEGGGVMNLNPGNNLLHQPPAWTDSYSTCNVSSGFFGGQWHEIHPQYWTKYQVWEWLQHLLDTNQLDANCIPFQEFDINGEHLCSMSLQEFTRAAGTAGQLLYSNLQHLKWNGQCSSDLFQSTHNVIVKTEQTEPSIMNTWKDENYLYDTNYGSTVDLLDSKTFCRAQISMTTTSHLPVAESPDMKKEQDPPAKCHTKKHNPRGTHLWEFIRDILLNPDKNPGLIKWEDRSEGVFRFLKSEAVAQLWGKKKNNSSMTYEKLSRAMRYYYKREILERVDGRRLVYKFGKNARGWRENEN
# Method in brief: as §1
# SPI1 = SPI1 (Homo sapiens, UniProt P17947 1-270); conditions: protein: recombinant; tags: N-terminal GST; dsDNA, one strand shown
# Method in brief: as §1
# SPIB = SPIB (Homo sapiens, UniProt Q01892 1-262); conditions: protein: recombinant; tags: N-terminal GST; dsDNA, one strand shown
# Chain of SPIB (Q01892 whole entry): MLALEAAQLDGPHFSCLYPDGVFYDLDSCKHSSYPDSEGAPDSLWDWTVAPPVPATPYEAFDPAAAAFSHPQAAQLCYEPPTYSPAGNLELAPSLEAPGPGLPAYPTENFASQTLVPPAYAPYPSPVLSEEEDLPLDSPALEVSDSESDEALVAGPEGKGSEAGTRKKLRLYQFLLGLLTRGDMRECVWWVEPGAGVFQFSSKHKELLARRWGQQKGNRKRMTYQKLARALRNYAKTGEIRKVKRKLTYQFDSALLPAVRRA
# Method in brief: as §1
# ELK3 = target: T6, ELK3 (Homo sapiens, UniProt P41970 1-407); conditions: protein: recombinant; tags: N-terminal GST; dsDNA, one strand shown
# T6 sequence: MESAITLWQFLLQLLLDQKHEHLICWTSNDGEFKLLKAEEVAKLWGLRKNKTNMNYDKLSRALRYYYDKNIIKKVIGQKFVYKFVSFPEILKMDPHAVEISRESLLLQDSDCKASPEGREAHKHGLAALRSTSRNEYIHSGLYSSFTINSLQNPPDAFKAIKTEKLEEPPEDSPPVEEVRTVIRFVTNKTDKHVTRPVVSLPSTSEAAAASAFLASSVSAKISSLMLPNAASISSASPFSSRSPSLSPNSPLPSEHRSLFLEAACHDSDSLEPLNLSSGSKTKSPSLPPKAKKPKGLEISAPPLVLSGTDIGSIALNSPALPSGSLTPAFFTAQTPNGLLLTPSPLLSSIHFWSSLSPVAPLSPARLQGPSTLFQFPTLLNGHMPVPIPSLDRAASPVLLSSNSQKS
# Method in brief: as §1
# FEV = target: T7, FEV (Homo sapiens, UniProt Q99581 1-238); conditions: protein: recombinant; tags: N-terminal GST; dsDNA, one strand shown
# T7 sequence: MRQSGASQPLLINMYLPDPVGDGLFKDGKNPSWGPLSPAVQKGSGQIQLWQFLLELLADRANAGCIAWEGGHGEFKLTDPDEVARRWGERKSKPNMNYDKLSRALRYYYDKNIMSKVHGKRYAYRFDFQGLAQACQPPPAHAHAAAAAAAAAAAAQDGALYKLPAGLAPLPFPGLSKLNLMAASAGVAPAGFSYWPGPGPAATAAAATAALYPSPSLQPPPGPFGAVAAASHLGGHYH
# Method in brief: as §1
# ETV5 = ETV5 (Homo sapiens, UniProt P41161 1-510); conditions: protein: recombinant; tags: N-terminal GST; dsDNA, one strand shown
# Chain of ETV5 (P41161 whole entry): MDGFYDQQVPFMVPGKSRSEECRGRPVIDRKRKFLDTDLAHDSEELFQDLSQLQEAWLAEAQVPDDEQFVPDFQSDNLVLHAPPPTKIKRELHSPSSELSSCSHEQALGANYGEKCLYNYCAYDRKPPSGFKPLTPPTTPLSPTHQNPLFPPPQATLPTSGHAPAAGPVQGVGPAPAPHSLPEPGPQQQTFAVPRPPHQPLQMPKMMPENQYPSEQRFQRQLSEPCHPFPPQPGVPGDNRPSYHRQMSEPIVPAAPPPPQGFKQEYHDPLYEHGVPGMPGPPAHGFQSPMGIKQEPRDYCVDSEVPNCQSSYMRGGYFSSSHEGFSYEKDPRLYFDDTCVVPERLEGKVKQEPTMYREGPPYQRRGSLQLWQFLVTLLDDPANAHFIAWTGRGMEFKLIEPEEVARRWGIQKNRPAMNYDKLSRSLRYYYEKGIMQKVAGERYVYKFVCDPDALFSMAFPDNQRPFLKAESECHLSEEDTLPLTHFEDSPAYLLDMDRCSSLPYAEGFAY
# Method in brief: as §1
# HSF1 = HSF1 (Homo sapiens, UniProt Q00613 1-529); conditions: protein: recombinant; tags: N-terminal GST; chain copies: 3; dsDNA, one strand shown
# Chain of HSF1 (Q00613 whole entry): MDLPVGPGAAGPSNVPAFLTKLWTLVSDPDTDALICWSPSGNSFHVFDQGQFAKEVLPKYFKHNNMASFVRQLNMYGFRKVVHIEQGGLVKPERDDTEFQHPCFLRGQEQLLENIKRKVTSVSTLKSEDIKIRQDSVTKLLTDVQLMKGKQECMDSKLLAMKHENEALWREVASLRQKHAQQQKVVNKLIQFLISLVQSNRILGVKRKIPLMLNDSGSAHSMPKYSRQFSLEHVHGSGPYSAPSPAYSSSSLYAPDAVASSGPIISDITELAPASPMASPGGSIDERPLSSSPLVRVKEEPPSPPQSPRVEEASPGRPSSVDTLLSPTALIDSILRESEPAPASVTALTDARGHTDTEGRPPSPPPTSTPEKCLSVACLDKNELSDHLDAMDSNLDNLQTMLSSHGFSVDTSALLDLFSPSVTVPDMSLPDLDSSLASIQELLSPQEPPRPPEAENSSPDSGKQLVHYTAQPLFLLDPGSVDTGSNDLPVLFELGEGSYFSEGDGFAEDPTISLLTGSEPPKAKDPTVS
# Method in brief: as §1
# SPIC = target: T8, SPIC (Homo sapiens, UniProt Q8N5J4 1-248); conditions: protein: recombinant; tags: N-terminal GST; dsDNA, one strand shown
# T8 sequence: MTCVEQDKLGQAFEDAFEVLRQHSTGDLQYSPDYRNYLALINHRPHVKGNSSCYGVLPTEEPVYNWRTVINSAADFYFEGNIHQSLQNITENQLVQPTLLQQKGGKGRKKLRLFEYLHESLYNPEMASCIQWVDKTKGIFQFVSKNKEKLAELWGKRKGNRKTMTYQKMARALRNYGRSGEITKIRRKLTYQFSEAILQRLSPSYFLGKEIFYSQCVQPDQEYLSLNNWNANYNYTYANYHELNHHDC
# Method in brief: as §1
# ELF4 = ELF4 (Homo sapiens, UniProt Q99607 1-663); conditions: protein: recombinant; tags: N-terminal GST; dsDNA, one strand shown
# Chain of ELF4 (Q99607 whole entry): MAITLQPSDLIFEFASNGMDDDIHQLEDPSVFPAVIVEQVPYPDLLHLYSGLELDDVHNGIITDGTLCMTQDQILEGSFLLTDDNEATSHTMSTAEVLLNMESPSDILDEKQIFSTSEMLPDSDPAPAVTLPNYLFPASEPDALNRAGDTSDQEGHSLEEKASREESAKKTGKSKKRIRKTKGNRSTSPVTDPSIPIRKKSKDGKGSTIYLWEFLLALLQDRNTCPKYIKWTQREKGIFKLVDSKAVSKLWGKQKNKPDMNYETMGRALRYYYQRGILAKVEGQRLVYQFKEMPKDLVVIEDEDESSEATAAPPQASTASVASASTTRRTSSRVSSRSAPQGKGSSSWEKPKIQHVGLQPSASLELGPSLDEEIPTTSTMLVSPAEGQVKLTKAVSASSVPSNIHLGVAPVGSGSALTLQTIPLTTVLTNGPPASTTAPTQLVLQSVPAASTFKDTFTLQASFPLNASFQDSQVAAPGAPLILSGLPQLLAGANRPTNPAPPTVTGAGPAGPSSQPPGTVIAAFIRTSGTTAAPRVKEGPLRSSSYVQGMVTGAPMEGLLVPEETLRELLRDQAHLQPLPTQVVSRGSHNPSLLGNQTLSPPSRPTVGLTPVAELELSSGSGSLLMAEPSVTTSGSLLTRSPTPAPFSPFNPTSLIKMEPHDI
# Method in brief: as §1
# ELK4 = target: T9, ELK4 (Homo sapiens, UniProt P28324-2 1-405); conditions: protein: recombinant; tags: N-terminal GST; dsDNA, one strand shown
# T9 sequence: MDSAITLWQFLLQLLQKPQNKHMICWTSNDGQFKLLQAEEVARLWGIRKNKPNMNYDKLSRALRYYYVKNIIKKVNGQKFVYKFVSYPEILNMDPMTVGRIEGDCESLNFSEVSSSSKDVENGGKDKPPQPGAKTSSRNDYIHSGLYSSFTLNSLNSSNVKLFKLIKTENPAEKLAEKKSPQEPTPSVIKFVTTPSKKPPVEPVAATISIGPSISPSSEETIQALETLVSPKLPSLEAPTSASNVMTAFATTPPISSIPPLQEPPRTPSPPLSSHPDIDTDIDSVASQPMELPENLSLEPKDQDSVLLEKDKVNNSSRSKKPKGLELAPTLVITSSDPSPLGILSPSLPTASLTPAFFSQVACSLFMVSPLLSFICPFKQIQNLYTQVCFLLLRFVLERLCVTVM
# Method in brief: as §1
# ETV2 = target: T10, ETV2 (Homo sapiens, UniProt O00321 1-342); conditions: protein: recombinant; tags: N-terminal GST; dsDNA, one strand shown
# T10 sequence: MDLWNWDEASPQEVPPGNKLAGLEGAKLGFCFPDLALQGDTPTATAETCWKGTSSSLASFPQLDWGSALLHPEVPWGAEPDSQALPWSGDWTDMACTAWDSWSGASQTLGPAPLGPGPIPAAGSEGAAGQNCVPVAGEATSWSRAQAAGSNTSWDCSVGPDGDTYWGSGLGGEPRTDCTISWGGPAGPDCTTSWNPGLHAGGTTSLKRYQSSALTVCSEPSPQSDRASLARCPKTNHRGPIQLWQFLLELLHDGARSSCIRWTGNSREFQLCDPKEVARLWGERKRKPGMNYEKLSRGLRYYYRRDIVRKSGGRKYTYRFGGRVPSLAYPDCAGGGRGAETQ
# Method in brief: as §1
# ELF3 = target: T11, ELF3 (Homo sapiens, UniProt P78545 1-371); conditions: protein: recombinant; tags: N-terminal GST; dsDNA, one strand shown
# T11 sequence: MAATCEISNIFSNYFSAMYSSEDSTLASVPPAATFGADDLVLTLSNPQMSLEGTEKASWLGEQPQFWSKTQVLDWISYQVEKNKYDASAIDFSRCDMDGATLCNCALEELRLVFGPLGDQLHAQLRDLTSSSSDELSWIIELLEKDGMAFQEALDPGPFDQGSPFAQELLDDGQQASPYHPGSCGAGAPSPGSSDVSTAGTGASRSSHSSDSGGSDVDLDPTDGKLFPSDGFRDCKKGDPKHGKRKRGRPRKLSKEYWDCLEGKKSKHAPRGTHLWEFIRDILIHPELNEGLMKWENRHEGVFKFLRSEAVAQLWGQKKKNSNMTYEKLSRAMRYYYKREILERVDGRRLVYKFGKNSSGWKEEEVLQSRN
# Method in brief: as §1
# CRX = CRX (Homo sapiens, UniProt O43186 1-299); conditions: protein: recombinant; tags: N-terminal GST; dsDNA, one strand shown
# Chain of CRX (O43186 whole entry): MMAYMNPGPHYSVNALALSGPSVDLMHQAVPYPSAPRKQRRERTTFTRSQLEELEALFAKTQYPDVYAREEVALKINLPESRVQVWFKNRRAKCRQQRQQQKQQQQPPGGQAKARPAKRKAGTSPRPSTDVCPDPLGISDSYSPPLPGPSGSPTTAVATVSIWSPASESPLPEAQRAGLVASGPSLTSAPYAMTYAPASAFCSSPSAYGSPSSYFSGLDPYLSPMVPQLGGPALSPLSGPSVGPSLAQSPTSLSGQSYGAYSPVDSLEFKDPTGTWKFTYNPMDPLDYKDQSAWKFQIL
# Method in brief: as §1
# ETV1 = ETV1 (Homo sapiens, UniProt P50549 1-477); conditions: protein: recombinant; tags: N-terminal GST; dsDNA, one strand shown
# Chain of ETV1 (P50549 whole entry): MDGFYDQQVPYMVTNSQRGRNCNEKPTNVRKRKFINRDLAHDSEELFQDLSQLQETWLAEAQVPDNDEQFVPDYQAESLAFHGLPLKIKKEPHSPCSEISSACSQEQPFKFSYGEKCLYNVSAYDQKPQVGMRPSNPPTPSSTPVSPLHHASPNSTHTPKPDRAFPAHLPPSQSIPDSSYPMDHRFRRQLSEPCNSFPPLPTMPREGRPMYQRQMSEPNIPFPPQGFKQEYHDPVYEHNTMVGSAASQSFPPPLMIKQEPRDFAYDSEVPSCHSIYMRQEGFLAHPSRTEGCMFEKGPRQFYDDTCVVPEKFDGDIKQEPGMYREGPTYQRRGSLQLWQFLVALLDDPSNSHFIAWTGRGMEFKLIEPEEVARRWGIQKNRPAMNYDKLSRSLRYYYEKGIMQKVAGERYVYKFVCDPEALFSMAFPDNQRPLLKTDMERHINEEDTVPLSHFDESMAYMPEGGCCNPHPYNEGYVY
# Method in brief: as §1
sequence,measurement,setting,value
TTGTAG,binding signal,FLI1,"1.13 fold enrichment (6-mer frequency, TF over GST control)"
same,binding signal,ELK1,"1.19 fold enrichment (6-mer frequency, TF over GST control)"
same,binding signal,GABPA,"1.12 fold enrichment (6-mer frequency, TF over GST control)"
same,binding signal,ERG,"1.12 fold enrichment (6-mer frequency, TF over GST control)"
same,binding signal,ELF1,"1.14 fold enrichment (6-mer frequency, TF over GST control)"
same,binding signal,EHF,"1.11 fold enrichment (6-mer frequency, TF over GST control)"
same,binding signal,SPI1,"1.07 fold enrichment (6-mer frequency, TF over GST control)"
same,binding signal,SPIB,"1.23 fold enrichment (6-mer frequency, TF over GST control)"
same,binding signal,ELK3,"1.2 fold enrichment (6-mer frequency, TF over GST control)"
same,binding signal,FEV,"1.02 fold enrichment (6-mer frequency, TF over GST control)"
same,binding signal,ETV5,"1.1 fold enrichment (6-mer frequency, TF over GST control)"
same,binding signal,HSF1,"1.23 fold enrichment (6-mer frequency, TF over GST control)"
same,binding signal,SPIC,"1.02 fold enrichment (6-mer frequency, TF over GST control)"
same,binding signal,ELF4,"1.2 fold enrichment (6-mer frequency, TF over GST control)"
same,binding signal,ELK4,"1.31 fold enrichment (6-mer frequency, TF over GST control)"
same,binding signal,ETV2,"1.15 fold enrichment (6-mer frequency, TF over GST control)"
same,binding signal,ELF3,"1.03 fold enrichment (6-mer frequency, TF over GST control)"
same,binding signal,CRX,"1.13 fold enrichment (6-mer frequency, TF over GST control)"
same,binding signal,ETV1,"1.25 fold enrichment (6-mer frequency, TF over GST control)"
